Rows were chosen to be rich in hits. Some 4.8% of all compounds tested hit in one or more screens of this group.
ATXN viability – reduces viability in counter-screen for ATXN expression inhibitors. S2 cells (HEK-293 line with an ATXN2-luciferase reporter) viability, CellTiter-Fluor protease fluorescence, 24 h. Potency, µM (doses to about 56.7 µM), most hits filed as cytotoxic. 0.49% of 400,000 active. AID 651635; note: nearly all actives have a fitted effect of over 40% in size
TGFb inhibitor – inhibitors of TGF-b signaling; Potency, µM (series often up to 46.1 µM), usual class: inhibitors; 1.2% of 410,000 active; HepG2 CAGA-GFP TGF-b/SMAD3 reporter, GFP fluorescence, 18 h; TGF-beta stimulated, 500 pg/mL final; AID 588855; note: nearly all actives have a fitted effect of over 65% in size
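GFP signal (ex488/em500-530) from TGF-beta-stimulated HEPG2 CAGA-GFP cells, 500 pg/mL final, 18 h at 37 degrees C in DMEM plus 1% FBS, normalized to unstimulated and DMSO-stimulated controls.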
ATXN2 expr inh – ATXN2 expression inhibition; HEK-293 ATXN2-luciferase reporter, luminescence, 24 h; Potency, µM (top dose mostly 57 µM), actives largely listed as inhibitors; 0.72% of 360,000 active; AID 1745845; note: nearly all actives have a fitted effect of over 55% in size
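ATXN2-luciferase reporter cells (luciferase flanked by upstream and downstream ATXN2 gene portions) were treated 24 h at 37 °C with compounds at up to 57 uM. SteadyGlo luminescence gave expression; GF-AFC fluorescence gave viability.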
D3 ag – agonists of human D3 dopamine receptor | P35462 | D3R DiscoveRx beta-arrestin cells, luminescence, 90 min | max activation, % | 0.58% of 410,000 active; in the data active = max activation above about 30%
Target sequence (P35462 whole entry, looked up): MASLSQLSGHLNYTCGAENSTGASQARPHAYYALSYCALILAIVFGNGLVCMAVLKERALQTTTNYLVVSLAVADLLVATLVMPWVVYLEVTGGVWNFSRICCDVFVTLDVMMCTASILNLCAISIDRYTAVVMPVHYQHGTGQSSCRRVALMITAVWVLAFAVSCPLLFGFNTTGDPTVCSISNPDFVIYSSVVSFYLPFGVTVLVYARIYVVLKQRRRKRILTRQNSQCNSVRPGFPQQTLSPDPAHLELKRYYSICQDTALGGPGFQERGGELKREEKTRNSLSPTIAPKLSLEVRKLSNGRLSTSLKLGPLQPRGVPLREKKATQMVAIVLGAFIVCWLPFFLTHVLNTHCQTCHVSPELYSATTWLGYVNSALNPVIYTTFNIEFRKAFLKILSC
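Agonist mode: compounds and dopamine controls were applied to plated cells for 90 min at 37 degrees C after an overnight attachment at 1500 cells/well. Luminescent read-out followed 30 - 60 minutes at room temperature with DiscoveRx detection reagent.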
HepG2 tox – HepG2 cytotoxicity, counter-screen for TGF-b inhibitors; HepG2 CAGA-GFP viability, ATP luminescence, 18 h; Potency, µM (titrated, usually from 46.1 µM), usual class: cytotoxic; 0.76% of 410,000 active
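HepG2 CAGA-GFP cells (1000/well, DMEM with 1% FBS) received compound, then TGF-beta at 500 pg/mL final, and were incubated 18 hours at 37 degrees C. Viability was read by CellTiter-Glo luminescence. Media-only wells were set as complete cell-killing and DMSO as no toxicity.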
D3 antag – D3 dopamine receptor (human) antagonism | 2.5% of 360,000 active | max response, negative = inhibition, % | AID 652054 | D3R cells, DiscoveRx beta-arrestin luminescence, antagonist mode; active compounds read low; in the data active = max response below about -50%; inconclusive = no clear call, values can overlap the other calls
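Cells expressing the human receptor were seeded at 1500 cells/well, incubated overnight at 37 degrees C in 5% CO2, then exposed to library compounds with dopamine controls for 90 minutes at 37 degrees C before luminescent detection.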
A number is an active result; 0 = inactive; ? = inconclusive; - = no result shown; [ ] = dose if it differs, or a comment. Unless noted, calls come from the whole dose curve; as a rule, active = well fitted curve in the direction sought with a large enough effect; inconclusive = small, poorly fitted or top-dose-only effect, or another doubt; inactive = no such curve, though single readings can be large; an effect the other way counts as inactive or inconclusive.

SMILES	ATXN viability	TGFb inhibitor	ATXN2 expr inh	D3 ag	HepG2 tox	D3 antag
Cc1nonc1CN(C)C(=O)C1CC12CCN(C(=O)/C=C/c1cccc(Cl)c1)CC2 (stereo not given)	0	-	-	-	-	-
Cc1cc(C)c2c(c1)/C(=C/C(=O)c1ccc(Br)s1)C(=O)N2	?	0	17.8µM	0	0	?
CCN(c1cccc(C)c1)S(=O)(=O)c1ccc(-c2cc(C)no2)s1	?	?	-	0	0	0
COc1ccccc1N1CCN(Cc2nc(-c3ccc(F)cc3)oc2C)CC1	?	?	-	0	0	-115.5
COc1cccc2c1-c1c(O)cccc1C2=O	0	0	-	0	0	0
CC(=O)Nc1ccc(OCC(O)CN2CCN(c3ccc(F)cc3)CC2)cc1 (stereo not given)	0	0	0	0	0	?
CCOc1ccc(C(=O)c2cn(CC(=O)Nc3ccc(F)cc3)c3cc4c(cc3c2=O)OCCO4)cc1	0	?	0	0	0	-
COc1ccc2sc(-c3ccc(S(C)(=O)=O)cc3)c(C#CCO)c2c1	?	?	0	0	0	0
Cc1ccc(C(=S)N2CCN(Cc3ccccc3)CC2)s1	0	0	0	0	0	-69.5
Oc1ccc(C[C@@H]2CNC(=S)N2CCCCC2CCCCC2)cc1	?	13µM	0	0	0	0
CCCc1cc(C(=O)Nc2ccc(F)c(Cl)c2)no1	0	0	0	0	0	-51
CCN1CCN(C(c2ccccc2OC)c2nnnn2C2CCCCC2)CC1 (stereo not given)	0	0	0	0	0	0
CCOc1ccc(CNC(=O)C2Cc3cc(S(=O)(=O)N4CCCCCC4)ccc3N2C(C)=O)cc1 (stereo not given)	0	0	0	0	0	-
Cc1ccc(NC(=O)c2nnn(CC(=O)Nc3ccc4c(c3)OCO4)c2N)cc1C	0	0	-	0	0	0
N=c1n(CCN2CCCCC2)c2ccccc2n1CC(O)c1ccc(Cl)c(Cl)c1 (stereo not given)	?	?	25µM	0	11µM	?
Cc1ccccc1Cc1c(C)nc2c(C(=O)NCc3ccc4c(c3)OCO4)cnn2c1C	0	0	0	0	0	-81.3
c1ccc(-c2cc(NCCN3CCCCC3)c3ccccc3n2)cc1	-	?	28.2µM	0	0	0
CN(CCc1ccccn1)Cc1ccc(Cl)c(Cl)c1	0	0	0	0	0	-51
O=C(NC(c1ccc(F)cc1)c1ccc2ccccc2n1)C1CCN(Cc2ccc(Oc3ccccc3)cc2)CC1 (stereo not given)	0	?	0	0	0	-89.2
S=C1SCN(Cc2ccccn2)CN1Cc1ccco1	?	?	?	0	0	-62
COc1ccccc1NC(=O)N1c2ccccc2Sc2ccccc21	0	?	0	0	0	-
CC(C)C[C@H]1CNC(=S)N1CC1CCN(CC2CCCC2)CC1	0	0	0	0	0	?
COc1cccc(CNC(=O)c2ccc(CSc3nc4ccncc4n3Cc3cccc(C)c3)cc2)c1	?	0	0	0	0	-
O=C(CN1CCc2ccccc2C1)Nc1ccccc1Cl	?	0	-	0	0	?
Cc1cc(C)nc(SCC(=O)Nc2ccc(S(=O)(=O)Nc3ncccn3)cc2)n1	0	0	0	34	0	0
SMILES	ATXN viability	TGFb inhibitor	ATXN2 expr inh	D3 ag	HepG2 tox	D3 antag
CCc1ccc(Cn2c(CNS(=O)(=O)c3ccc(Cl)s3)nc3cccnc32)cc1	-	?	-	0	0	-
O=C1NC[C@H](c2ccccc2)OC(=O)[C@H](Cc2ccc(F)cc2)C/C=C\C[C@H]1CC(=O)N(CCO)Cc1ccccc1	?	?	31.6µM	0	0	0
CC(=O)N1c2ccc(S(=O)(=O)NCC3CCC(C(=O)Nc4cccc(C)c4C)CC3)cc2CC1C (stereo not given)	-	?	-	0	0	-
O=C(c1ccccc1)N1CCCCC(Sc2nnnn2-c2ccccc2)C1=O (stereo not given)	0	0	0	0	0	-60
CN(C)CC(C)(C)CNc1nn2c(-c3ccccc3)nnc2cc1C1CCC1	-	-	0.769µM	-	-	-
CCC(=O)Nc1cccc(C(=O)/C=C/c2ccc(F)cc2)c1	?	20µM	?	0	14µM	?
COc1cccc2c1C(=N)c1c(O)c3c(c(O)c1C2=O)CC(O)(C(C)=O)CC3OC1CC(N)C(O)C(C)O1 (stereo not given)	?	7.1µM	1.2µM	0	0	?
COc1ccc2c(c1)c(=O)c(C(=O)c1ccccc1)cn2CC(=O)Nc1ccc2c(c1)OCO2	0	0	0	0	0	-
Cn1c(=O)n(Cc2ccc(F)cc2)c(=O)c2c1nc1n2CCCN1C1CCCCC1	0	0	0	0	0	-99
O=C(N/N=C/c1ccc([N+](=O)[O-])o1)c1cc2c(ccc3ccccc32)o1	0	0	0	0	0	0
Cc1ccc(NC(=O)CSc2nn(-c3ccccc3)c(=S)s2)cc1S(=O)(=O)N(C)C	0	?	0	0	0	-63
Cc1ccc(S(=O)(=O)N(C)C)cc1NC(=O)C(C)N(C)CCOc1ccc(Cl)cc1 (stereo not given)	0	0	?	0	0	0
O=C(CSc1ccccc1)N/N=C/c1ccccc1O	?	0	?	0	0	0
CCc1ccc(NC(=S)NC2CC3CCCC(C2)N3Cc2ccccc2)cc1 (stereo not given)	?	?	-	0	0	-109
COc1cccc(N2CCN(CC(=O)Nc3nnc(-c4ccccc4)s3)CC2)c1	0	0	?	0	0	0
COC(=O)c1ccc(C2c3[nH]c4ccccc4c3C[C@H]3C(=O)N(C4CCN(Cc5ccccc5)CC4)CC(=O)N23)cc1 (stereo not given in full)	0	0	0	0	0	-61.2
N#CNC(=Nc1cccc(F)c1)SCc1ccccc1F	?	?	-	0	11µM	0
CCN(CC)C(=O)c1cccc(-c2csc(C(C)(O)c3cccc(F)c3)n2)c1 (stereo not given)	?	?	28µM	0	0	0
COc1cccc(CN2CCC(n3cc(C(=O)N4CCCCC4)nn3)CC2)c1OC	0	-	-	-	-	-
COc1ccc(NC(=O)Cn2cc(C(=O)c3ccccc3OC)c(=O)c3ccc(C)nc32)cc1OC	?	0	0	0	0	-
OC(COCC1COc2ccccc2O1)CN1CCN(c2ccccc2F)CC1 (stereo not given)	0	0	0	0	0	?
CCN(CC)c1ccc2nc3c4ccccc4c(=O)cc-3oc2c1	0	0	0	0	0	0
Cc1cccc2cc(CN(CC3CCCO3)C(=O)c3ccccc3F)c(N(C)C)nc12 (stereo not given)	0	-	-	-	-	-
C(=C\c1ccccc1)/CN1CCN(C(c2cccc3ccccc23)c2nnnn2Cc2ccccc2)CC1 (stereo not given)	0	?	0	0	0	?
O=C(OCC1CCNCC1)c1ccc2c(c1)OCO2	0	0	0	0	0	0
CCCCCCCCNCCS(=O)(=O)NCc1ccccc1	-	?	?	0	16µM	-81
COc1ccc(CNC(=O)c2ccc3nc(CCc4ccccc4)oc3c2)cc1OC	?	0	28µM	0	0	-
COc1ccc(/C=N/OCC(=O)NC(c2ccccc2)c2ccccc2)c(OC)c1	0	?	0	0	0	0

Bioassay records as filed in PubChem BioAssay.
